# Reference: the OligoGym collection
# Biological target: PLA2R1
# Assay: pooled miR-30 sensor sort-seq; sequence = guide strand
# Settings: shRNA
row,Sequence,sensor-assay potency score (higher = more potent)
1,TTACTTTTAAATTTTATCCAGG,-0.532
2,TAGTATCACAACCTACTTCTGC,-0.635
3,TTATCTGTGGTGAACAGTCCAA,-0.19
4,TTTTGTAACAGAATCCACCATG,0.0446

# Biological target: PLAA
# Assay: as above
# Settings: shRNA
row,Sequence,sensor-assay potency score (higher = more potent)
1,TTAGTGACAAACATTGGGCTTT,0.657
2,TATTGTGGTCATTTCCACCGGT,0.536
3,TAGGTCTTGTACTACTTCCAAG,-1.39
4,TAGACTGAGCTGGAAGTCGGAT,-0.595
5,TTAACTTCTTCTCTTCAGGTGC,0.5
6,TAATTAGTGACAAACATTGGGC,-0.357
7,TAAATCTACAGCATTCACTTAC,-0.27
8,TAACACTCCACTGATAGGCTTC,0.424
9,TATACTTCAAGACACTCGCCAG,-0.398
10,TTTAACAGTCTTGTCTGCTGAT,0.5
11,TTTTAGATGCAGCTGATCGGTA,-0.655
12,TTATTTGAGAATCAACACCTAA,-0.576
